The source of these data is PubChem BioAssay (Tox21).

A short description of assay [1]: qHTS assay to identify small molecule antagonists of the estrogen related receptor (ERR) signaling pathway from Tox21 library - cell viability counter screen (AID 1224834). Further: nearly all actives have a fitted effect of over 30% in size. The method in brief: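 ERR reporter cells were plated 6 h before compound addition, then exposed to test compounds in DMSO for 17.5 h at 37 C. Viability was read as CellTiter-Fluor fluorescence after a 30-minute incubation at 37 C.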
(In general: In qHTS, concentration-response curves come from the screen itself.)

Assay [2] deals with Luciferin 4-monooxygenase (Photinus pyralis) (UniProt P08659). Kind of assay: qHTS assay to identify small molecule inhibitors of firefly luciferase (AID 1224835). Further: nearly all actives have a fitted effect of over 25% in size. The method in brief:
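Inhibition of purified Photinus luciferase is measured by luminescence. Substrate levels (D-luciferin, ATP) sit at their KM values. Each compound is tested in a concentration series.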

A short description of assay [3]: qHTS assay to identify small molecule agonists of the constitutive androstane receptor (CAR) signaling pathway - cell viability counter screen (AID 1224836). Further: nearly all actives have a fitted effect of over 45% in size. The method in brief: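 Viability read-out: CellTiter-Fluor fluorescence after 23 h compound exposure at 37 C/5% CO2 in double-stable HepG2-CYP2B6-hCAR cells, with PK11195 present at 0.75 uM final; compounds tested in 15-point titration.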

Assay [4] in a line: qHTS assay to identify small molecule antagonists of the constitutive androstane receptor (CAR) signaling pathway - cell viability counter screen (AID 1224837). Further: nearly all actives have a fitted effect of over 45% in size. The essentials: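 HepG2 cells stably expressing hCAR and a CYP2B6-2.2kb reporter were plated and pre-incubated 4 hr at 37 C/5% CO2, then given compounds at 15 concentrations plus 50 nM CITCO (final). After 23 hr, viability was read by CellTiter-Fluor fluorescence.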

For assay [5], the target named is Nuclear receptor subfamily 1 group I member 3 (Homo sapiens) (UniProt Q14994). The assay can be described thus: qHTS assay to identify small molecule antagonists of the constitutive androstane receptor (CAR) signaling pathway (AID 1224838). Further: nearly all actives have a fitted effect of over 40% in size. The essentials:
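HepG2 cells stably co-transfected with hCAR and a CYP2B6-2.2kb luciferase reporter were seeded 4 h before compound addition at 15 concentrations. Cells were stimulated with 50 nM CITCO (final) for 24 h at 37 C; luciferase luminescence was then read.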

For assay [6] the target is unchanged. Kind of assay: qHTS assay to identify small molecule agonists of the constitutive androstane receptor (CAR) signaling pathway (AID 1224839). Further: nearly all actives have a fitted effect of over 15% in size. Further: potency means the concentration at half of the fitted maximal effect.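 On activation: HepG2 cells stably carrying human CAR and a CYP2B6 luciferase reporter.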 The essentials:
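Luminescence read-out (ONE-Glo, 30 min, room temperature) from double-stable HepG2-CYP2B6-hCAR cells exposed 24 h to 15-point compound series in presence of 0.75 uM PK11195 final.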

Assay [7] in a line: qHTS assay to identify small molecule antagonists of the estrogen related receptor signaling pathway with the pleiotropic PPARgamma coactivator (PGC) from Tox21 10K library - cell viability counter screen (AID 1224840; active means well fitted cell-killing curve with a large enough effect in the repeat runs, not every such curve was filed as active; further: nearly all actives have a fitted effect of over 40% in size). The method in brief: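 PGC/ERR cells were seeded at 2,000 cells/well and left 6 hours at 37 C/5% CO2 before pin-tool addition of compounds in DMSO. After 17.5 hours at 37 C, CellTiter-Fluor was added and fluorescence read 30 minutes later.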

Assay [8] concerns the target Thyrotropin receptor (Homo sapiens) (UniProt P16473). The assay can be described thus: qHTS assay to identify small molecule agonists of the thyroid stimulating hormone receptor (TSHR) signaling pathway (AID 1224843; calls by dose curve; further: nearly all actives have a fitted effect of over 45% in size). The method in brief:
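Screening of the Tox21 10K collection used HEK293 cells engineered with TSHR at 800 cells per well. After a 30-min room-temperature compound exposure, HTRF cAMP reagents were added and fluorescence recorded 1 h later.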

The nature of assay [9]: qHTS assay to identify small molecule agonists of the hypoxia (HIF-1) signaling pathway - cell viability counter screen (AID 1224844; calls by dose curve; further: nearly all actives have a fitted effect of over 50% in size). The method in brief: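 HRE-bla ME-180 cells in medium with 0.5% dialyzed FBS were preincubated 5 hrs at 37C, exposed to compounds for 17 hrs, then viability was read as CellTiter-Glo luminescence after 30 min at room temperature, in the reporter wells.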

The nature of assay [10]: qHTS assay to identify small molecule agonists of H2AX (AID 1224845; active means well fitted activation curve with a large enough effect in the signal ratio in the repeat runs, not every such curve was filed as active; the % refers to the signal ratio). The method in brief:
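Phospho-H2AX Ser139 measured by HTRF (ex 320 nm; em 665 and 620 nm) after 24 hr antibody incubation. Compounds, 15 concentrations, 0.76% DMSO, were applied to CHO-K1 cells for 3hr at 37C before lysis.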

The nature of assay [11]: qHTS assay to identify small molecule agonists of the hypoxia (HIF-1) signaling pathway (AID 1224846; active means well fitted activation curve with a large enough effect in the signal ratio in the repeat runs, not every such curve was filed as active; the % refers to the signal ratio). The essentials: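 HRE-bla ME-180 cells (beta-lactamase reporter under hypoxia response element) were plated at 2,000 cells/well in medium with 0.5% dialyzed FBS, rested 5 hrs, then given compounds in DMSO for 17 hrs at 37C, 5% CO2. Reporter induction was read with CCF4-AM FRET substrate.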

A short description of assay [12]: qHTS RealTime-Glo MT Cell Viability Assay in HepG2 cells - 24 hour (AID 1224867). Further: nearly all actives have a fitted effect of over 50% in size. The essentials: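 HepG2 cells were seeded at 600 cells/well together with NanoLuc luciferase and a cell-permeant prosubstrate, preincubated 5 h at 37 C/5% CO2, then pin-dosed with compounds in DMSO. Nonlytic luminescence from viable cells was read at each time point.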
Assay [13] in a line: qHTS RealTime-Glo MT Cell Viability Assay in HEK293 cells - 32 hour (AID 1224868). Further: top concentration of the series differs between compounds; nearly all actives have a fitted effect of over 50% in size. The essentials:
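HEK293 cells were seeded at 600 cells/well together with NanoLuc luciferase and cell-permeant prosubstrate, preincubated 5 h at 37 C/5% CO2, then given compound in DMSO by pintool. Luminescence from viable-cell prosubstrate reduction was read repeatedly over 40 h.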

Assay [14] can be described thus: A CellTox Green Cytotoxicity Assay to monitor cytotoxicity in HEK293 cells - 0 hour (AID 1224869). Further: nearly all actives have a fitted effect of over 50% in size. The essentials: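 HEK293 cells premixed with CellTox Green dye were seeded at 600 cells/well and left 5 h at 37 C/5% CO2 before pin transfer of 23 nL compound in DMSO. Fluorescence from dye bound to dead-cell DNA was read during 40 h treatment.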
Assay [15] in a line: qHTS RealTime-Glo MT Cell Viability Assay in HepG2 cells - 40 hour (AID 1224870). Further: nearly all actives have a fitted effect of over 50% in size. The method in brief: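 Real-time viability: cells seeded at 600 per well together with NanoLuc and cell-permeant prosubstrate, compounds added after 5 h incubation. Luminescence tracked at 0, 8, 16, 24, 32 and 40 h of exposure.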
A short description of assay [16]: qHTS assay to identify small molecule agonists of H2AX - cell viability counter screen (AID 1224847; calls by dose curve;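 further: wild-type CHO-K1 cells; top concentration of the series differs between compounds; nearly all actives have a fitted effect of over 30% in size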). The essentials:
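CHO-K1 wt, 1000 cells/well, o/n 37C; cpds 15 conc, 3 h 37C, 0.76% DMSO; CellTiter-Glo, 30 min RT, luminescence.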

Assay [17] is described as follows: qHTS assay to identify small molecule antagonists of the estrogen related receptor signaling pathway with the pleiotropic PPARgamma coactivator (PGC) from Tox21 10K library (AID 1224841; call rule not given here). The method in brief:
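PGC/ERR reporter cells were seeded at 2,000 cells/well and held 6 hours at 37 C/5% CO2 before pin-tool addition of compounds in DMSO. After 18 hours at 37 C, One-Glo was added and luminescence read after 30 minutes at room temperature.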

Assay [18] can be described thus: qHTS assay to identify small molecule agonists of the estrogen related receptor signaling pathway with the pleiotropic PPARgamma coactivator (PGC) from Tox21 10K library (AID 1224842). Further: nearly all actives have a fitted effect of over 15% in size. The essentials: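 Luminescence from One-Glo (30 min, room temperature) measured after PGC/ERR cells had 18 h at 37 C with pinned compound (23 nL in DMSO). Cells had been seeded at 2,000 per well and pre-incubated 6 h.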

Assay [19] can be described thus: qHTS assay to identify small molecule antagonists of the estrogen related receptor (ERR) signaling pathway from Tox21 library (AID 1224848). Further: nearly all actives have a fitted effect of over 50% in size. The method in brief:
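Antagonist-mode screen of the Tox21 10K library in an NTP-provided ERR reporter cell line; 18 h compound exposure at 37 C, luminescence measured with ONE-Glo.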

Assay [20] is described as follows: qHTS assay to identify small molecule agonists of the estrogen related receptor (ERR) signaling pathway from Tox21 library (AID 1224849; calls by dose curve; further: nearly all actives have a fitted effect of over 15% in size). The conditions noted are these: ERR reporter cell line, ONE-Glo luciferase, 18 h; at 92.4 µM (top of the series) unless noted. The essentials: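 ERR reporter cell line (NTP) seeded, rested 6 h at 37 C/5% CO2, then pinned with Tox21 compounds in DMSO. After 18 h at 37 C, ONE-Glo luciferase luminescence was read following 30 min at room temperature.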

SMILES strings stand for the structures. Unmarked numbers belong to inactive results. Results filed as inconclusive are left out. Activity calls are given as the source filed them. Unless noted, the call rests on the fitted dose curve; in most records, active means well fitted curve in the direction sought with a large enough effect in the repeat runs; inconclusive means weak or mixed curves; inactive means no such curve, though single readings can be large; an effect the other way counts as inactive or inconclusive.
On the % scale 0 is the no-effect control and ±100 the full control effect.

Nuclear receptor subfamily 1 group I member 3 (Homo sapiens), sequence (Q14994 whole entry, looked up): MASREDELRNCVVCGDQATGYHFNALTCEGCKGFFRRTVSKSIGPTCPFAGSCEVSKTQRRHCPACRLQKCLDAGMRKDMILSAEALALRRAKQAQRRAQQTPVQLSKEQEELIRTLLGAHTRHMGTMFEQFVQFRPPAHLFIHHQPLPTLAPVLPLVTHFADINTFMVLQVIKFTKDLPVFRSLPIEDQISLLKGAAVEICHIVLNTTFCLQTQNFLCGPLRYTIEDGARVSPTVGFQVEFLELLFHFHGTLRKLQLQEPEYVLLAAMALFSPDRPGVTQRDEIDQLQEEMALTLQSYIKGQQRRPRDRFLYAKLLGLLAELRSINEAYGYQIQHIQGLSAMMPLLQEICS
Luciferin 4-monooxygenase (Photinus pyralis), sequence (P08659 whole entry, looked up): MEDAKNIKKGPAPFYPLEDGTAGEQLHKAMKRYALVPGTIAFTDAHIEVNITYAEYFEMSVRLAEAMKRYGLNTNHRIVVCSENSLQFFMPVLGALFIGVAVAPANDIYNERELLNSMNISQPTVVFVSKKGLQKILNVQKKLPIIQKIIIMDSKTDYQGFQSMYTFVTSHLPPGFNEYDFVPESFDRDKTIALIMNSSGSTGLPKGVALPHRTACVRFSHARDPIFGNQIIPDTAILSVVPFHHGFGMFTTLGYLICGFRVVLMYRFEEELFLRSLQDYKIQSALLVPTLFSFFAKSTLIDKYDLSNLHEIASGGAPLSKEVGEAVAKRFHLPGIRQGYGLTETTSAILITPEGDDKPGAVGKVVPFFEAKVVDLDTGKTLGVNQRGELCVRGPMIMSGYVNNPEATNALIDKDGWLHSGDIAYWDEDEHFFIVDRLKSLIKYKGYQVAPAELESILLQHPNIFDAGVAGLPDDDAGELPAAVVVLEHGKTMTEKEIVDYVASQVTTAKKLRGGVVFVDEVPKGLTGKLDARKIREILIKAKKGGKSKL
Thyrotropin receptor (Homo sapiens), sequence (P16473 whole entry, looked up): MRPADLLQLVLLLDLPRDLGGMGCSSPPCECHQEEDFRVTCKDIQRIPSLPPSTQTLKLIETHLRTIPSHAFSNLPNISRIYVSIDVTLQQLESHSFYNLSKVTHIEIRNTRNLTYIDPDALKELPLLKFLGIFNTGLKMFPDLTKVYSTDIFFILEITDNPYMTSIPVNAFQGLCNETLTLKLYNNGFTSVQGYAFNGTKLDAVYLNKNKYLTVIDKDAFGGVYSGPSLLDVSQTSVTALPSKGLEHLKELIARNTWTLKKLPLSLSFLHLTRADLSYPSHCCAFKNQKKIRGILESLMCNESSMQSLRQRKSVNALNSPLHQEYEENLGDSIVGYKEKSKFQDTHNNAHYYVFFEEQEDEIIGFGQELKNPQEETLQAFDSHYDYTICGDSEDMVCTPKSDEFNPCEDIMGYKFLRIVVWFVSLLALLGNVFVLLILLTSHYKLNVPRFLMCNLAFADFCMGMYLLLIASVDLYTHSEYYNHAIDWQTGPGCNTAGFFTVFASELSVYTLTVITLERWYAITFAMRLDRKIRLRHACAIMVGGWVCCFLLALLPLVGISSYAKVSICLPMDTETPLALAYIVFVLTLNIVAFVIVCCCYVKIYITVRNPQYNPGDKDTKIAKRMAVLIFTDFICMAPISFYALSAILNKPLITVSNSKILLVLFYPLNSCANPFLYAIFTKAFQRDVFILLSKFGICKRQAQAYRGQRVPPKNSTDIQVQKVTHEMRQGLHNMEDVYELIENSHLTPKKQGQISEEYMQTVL

`Cc1cc(OI)c(C(C)C)cc1-c1cc(C(C)C)c(OI)cc1C`: the Potency entry in assay [1], in [2], in assay [3], in assay [4], in assay [5] and in [6] was “inactive” throughout. The Potency entry in assay [7], in assay [8], in assay [9], in assay [10], in assay [12] and in assay [13] was “inactive” each time. Besides, the Potency entry in assay [14] and in assay [15] was “inactive” throughout. Also, the molecule was classed as inactive in assay [11].

As for `CCCCC(CC)COC(=O)COc1ccc(Cl)cc1C` (centres undefined), the Potency result in [1], in [2], in [3], in assay [4], in assay [5] and in assay [6] was “inactive” in each case. In addition, the Potency result in assay [7], in [8], in assay [9], in assay [10], in [13] and in [14] was “inactive” in each case. Further, in assay [15], the Potency result is “inactive”. Besides, the molecule was classed as inactive in [11].

As for `C=CC(C)=CCC=C(C)C`, the Potency entry in assay [1], in [2], in assay [3], in assay [4], in [5] and in assay [6] was “inactive” in each case. Further, the Potency result in [7], in assay [9], in assay [10], in assay [13], in assay [14] and in [15] was “inactive” throughout. The call in assay [11] was inactive.

Take `CCCCCCCC/C=C\CCCCCCCC(=O)OC`: the Potency result in [1], in assay [2], in [3], in assay [4], in [5] and in assay [6] was “inactive” in each case. Also, the Potency entry in [7], in assay [8], in [9], in assay [10], in assay [16] and in assay [13] was “inactive” each time. Besides, the Potency result in [14] and in assay [15] was “inactive” throughout. In addition, the outcome in assay [11] was inactive.

In the case of `CCC(C(=O)OCCN(CC)CC)c1ccccc1` (centres undefined), the Potency entry in assay [1], in assay [2], in [3], in [4], in assay [5] and in [6] was “inactive” each time. Besides, the Potency result in [7], in [8], in assay [9], in [10], in [12] and in [13] was “inactive” each time. The Potency result in assay [14] and in [15] was “inactive” throughout.

`O=C(O)c1cccc(O)c1`: the Potency entry in assay [1], in [2], in assay [3], in assay [4], in assay [5] and in assay [6] was “inactive” throughout. In addition, the Potency entry in assay [7], in [8], in assay [9], in assay [10], in assay [16] and in [12] was “inactive” in each case. For the same molecule, the Potency entry in assay [13], in assay [14] and in [15] was “inactive” in each case. Besides, the molecule was classed as inactive in [11].

Take `Brc1cc(-c2ccc(Br)c(Br)c2Br)cc(Br)c1Br`: the Potency entry in assay [1], in assay [2], in assay [3], in [4], in assay [5] and in assay [7] was “inactive” in each case. Also, the Potency result in assay [9], in assay [16], in assay [13], in [14] and in assay [15] was “inactive” in each case. Moreover, the Potency in assay [6] was 24 µM (active). In addition, the molecule was called inactive in [11].

For `CC(=O)Nc1ccccc1C`, the Potency entry in assay [1], in assay [2], in [3], in assay [4], in [5] and in assay [6] was “inactive” throughout. The Potency result in [17], in [18], in assay [8], in assay [9], in [10] and in [16] was “inactive” throughout. In addition, the Potency result in [19], in [12], in [13], in assay [14] and in assay [15] was “inactive” each time. The call in assay [11] was inactive. Also, in [20], the activity change, positive = activation is -0.329%.
